Laboratory results reported in the supplement of paper PMC8975748.
Counter-ions that a name gives are not always drawn.

tested on: Saccharomyces cerevisiae BY4741 SeMeCo community; test: z-score of subpopulation abundance vs DMSO median, subpopulation auxotrophic for HLM; higher = larger share of this subpopulation than in DMSO controls; conditions: 10 µM; 24 h; SM minimal medium; subpopulation (auxotrophy): HLM
Description: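 Fluorescent four-plasmid SeMeCo (self-establishing metabolically cooperating S. cerevisiae BY4741 community; plasmids pH-mRuby2, pL-mWasabi, pU-eCFP, pM-TagRFP657) was grown 24 h in minimal SM medium with each Selleck FDA-approved drug at 10 µM in 384-well plates. Cells were fixed and imaged by high-content confocal microscopy. For each auxotrophic subpopulation (and the prototroph), a z-score gives the deviation from the DMSO vehicle-control population median.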

Row | SMILES | z-score of subpopulation abundance
1 | CCC1(c2ccccc2)C(=O)NCNC1=O [Primidone] | 0.29
2 | Nc1nc(N)nc(-c2cc(Cl)ccc2Cl)n1 [Irsogladine] | -0.41
3 | CCN(CC)CCNC(=O)c1cc(Cl)c(N)cc1OC [Metoclopramide] | 0.54
4 | C[C@H]1c2cccc(O)c2C(O)=C2C(=O)[C@]3(O)C(O)=C(C(N)=O)C(=O)[C@@H](N(C)C)[C@@H]3[C@@H](O)[C@@H]21 [Doxycycline] | -0.1
5 | CCN1CCN(C(=O)N[C@@H](C(=O)N[C@@H]2C(=O)N3C(C(=O)O)=C(CSc4nnnn4C)CS[C@H]23)c2ccc(O)cc2)C(=O)C1=O [Cefoperazone] | 0.34
6 | CC(C)[C@H](N)C(=O)OCC(CO)OCn1cnc2c(=O)[nH]c(N)nc21 (stereo not given in full) [Valganciclovir HCl] | 0.99
7 | CCN1CC(CCN2CCOCC2)C(c2ccccc2)(c2ccccc2)C1=O (stereo not given) [Doxapram HCl] | -1.09
8 | CN[C@@H]1[C@@H](O)[C@@H](O[C@@H]2[C@@H](O)[C@H](O[C@H]3OC(CN)=CC[C@H]3N)[C@@H](N)C[C@H]2N)OC[C@]1(C)O [Sisomicin sulfate] | 0.84
9 | COc1ccc2c(c1)c(CC(=O)O)c(C)n2C(=O)c1ccc(Cl)cc1 [Indomethacin] | -1.07
10 | CO[C@H]1C[C@@H]2CC[C@@H](C)[C@@](O)(O2)C(=O)C(=O)N2CCCC[C@H]2C(=O)O[C@H]([C@H](C)C[C@@H]2CC[C@@H](OC(=O)C(C)(CO)CO)[C@H](OC)C2)CC(=O)[C@H](C)/C=C(\C)[C@@H](O)[C@@H](OC)C(=O)[C@H](C)C[C@H](C)/C=C/C=C/C=C/1C | 21.4
11 | NC12CC3CC(CC(C3)C1)C2 [Amantadine HCl] | -0.47
12 | Oc1ccc(Cl)c2cccnc12 [Cloxiquine] | 64
13 | CC(C)[C@H](N)C(=O)OCCOCn1cnc2c(=O)nc(N)[nH]c21 [Valaciclovir HCl] | -0.27
14 | C[C@H](NCc1ccc(OCc2cccc(F)c2)cc1)C(N)=O [Safinamide Mesylate] | 0.54
15 | Cc1cccc(C)c1NC(=O)C1CCCCN1C (stereo not given) [Mepivacaine HCl] | 0.13
16 | COC(=O)C1=C(C)NC(C)=C(C(=O)OCCN2CCN(C(c3ccccc3)c3ccccc3)CC2)C1c1cccc([N+](=O)[O-])c1 (stereo not given) [Manidipine] | 0.64
17 | C#C[C@]1(O)CC[C@H]2[C@@H]3CCC4=Cc5oncc5C[C@]4(C)[C@H]3CC[C@@]21C [Danazol] | -0.39
18 | Nc1ccc(S(=O)(=O)Nc2nccs2)cc1 [Sulfathiazole] | -0.42
19 | CCC(C)(Oc1ccc(C2(c3ccc(OC(C)(CC)C(=O)O)cc3)CCCCC2)cc1)C(=O)O (stereo not given) [Clinofibrate] | 2.85
20 | CC(=O)N1CCN(c2ccc(OCC3COC(Cn4ccnc4)(c4ccc(Cl)cc4Cl)O3)cc2)CC1 (stereo not given) [Ketoconazole] | -0.67

Row | SMILES | z-score of subpopulation abundance
21 | C[C@H]1[C@H](NC(=O)/C(=N\OC(C)(C)C(=O)O)c2csc(N)n2)C(=O)N1S(=O)(=O)O [Aztreonam] | 1.34
22 | CC(C)c1c(C(=O)Nc2ccccc2)c(-c2ccccc2)c(-c2ccc(F)cc2)n1CC[C@@H](O)C[C@@H](O)CC(=O)O [Atorvastatin Calcium] | 9.32
23 | C=C1c2cccc(O)c2C(O)=C2C(=O)[C@]3(O)C(O)=C(C(N)=O)C(=O)[C@@H](N(C)C)[C@@H]3[C@@H](O)[C@H]12 [Methacycline HCl] | 0.92
24 | CCn1cc(C(=O)O)c(=O)c2ccc(C)nc21 [Nalidixic acid] | -0.21
25 | Cc1cccc(N(C)C(=S)Oc2ccc3ccccc3c2)c1 [Tolnaftate] | -0.75
26 | COC(=O)C1=C(C)NC(C)=C(C(=O)OC(C)(C)CN(C)CCC(c2ccccc2)c2ccccc2)C1c1cccc([N+](=O)[O-])c1 (stereo not given) [Lercanidipine hydrochloride] | 0.74
27 | OC(Cn1cncn1)(Cn1cncn1)c1ccc(F)cc1F [Fluconazole] | -1.07
28 | COc1ccc2cc3[n+](cc2c1OC)CCc1cc2c(cc1-3)OCO2 [Berberine chloride] | -0.32
29 | Cc1cc(O)c(C(=O)N[C@@H](C(=O)N[C@@H]2C(=O)N3C(C(=O)O)=C(CSc4nnnn4C)CS[C@H]23)c2ccc(O)cc2)cn1 [Cefpiramide sodium] | -0.6
30 | COCCCOc1ccnc(C[S+]([O-])c2nc3ccccc3[nH]2)c1C (stereo not given) [Rabeprazole] | 0.32
31 | CCC(C)(C)C(=O)O[C@H]1C[C@@H](C)C=C2C=C[C@H](C)[C@H](CC[C@@H]3C[C@@H](O)CC(=O)O3)[C@H]21 [Simvastatin] | 3.79
32 | C[C@H]1NCc2cc(-c3ccc4c(=O)c(C(=O)O)cn(C5CC5)c4c3OC(F)F)ccc21 [Garenoxacin] | 0.1
33 | CC(C)N1CCN(c2ccc(OCC3COC(Cn4cncn4)(c4ccc(Cl)cc4Cl)O3)cc2)CC1 (stereo not given) [Terconazole] | -0.59
34 | OC(c1ccccc1)(c1ccccc1)C12CC[N+](CCOCc3ccccc3)(CC1)CC2 [Umeclidinium bromide] | 0.44
35 | CC(C)NNC(=O)c1ccncc1 [Iproniazid] | -0.85
36 | O=C1CC2(CCCC2)CC(=O)N1CCCCN1CCN(c2ncccn2)CC1 [Buspirone HCl] | -0.1
37 | COc1ccc2cc([C@H](C)C(=O)O)ccc2c1 [Naproxen] | 1.33
38 | CN[C@@H]1[C@H](O[C@H]2[C@H](O[C@H]3[C@H](O)[C@@H](O)[C@H](N=C(N)N)[C@@H](O)[C@@H]3N=C(N)N)O[C@@H](C)[C@]2(O)C=O)O[C@@H](CO)[C@H](O)[C@H]1O [Streptomycin sulfate] | -0.57
39 | CN1CCN2c3ncccc3Cc3ccccc3C2C1 (stereo not given) [Mirtazapine] | -0.85
40 | CCOC(=O)C1=C(COCCN)NC(C)=C(C(=O)OC)C1c1ccccc1Cl (stereo not given) [Amlodipine Besylate] | 5.98
